The panel holds about 83,000 compounds, 20% with a hit somewhere; the sample as a whole holds those more often.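 A percent growth of 40 corresponds to 60% growth inhibition; 0 means no net growth; -100 means all cells died. Active threshold: below 10.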 A number with no mark means an inactive call. Activity calls are given as the source filed them.

Holding throughout (test): NCI-60 one-dose screen, 48 h (100 = growth as untreated, 0 = no growth, -100 = all killed)
What all share (details): 10 µM

The test system of assay [1] is NCI-H23 lung.
For assay [2], the system named is NCI-H226 lung.
Assay [3] concerns NCI-H322M lung.
For assay [4], the system named is HOP-62 NSCLC.
Assay [5] concerns NCI-H460 lung.
The test system of assay [6] is HOP-92 NSCLC.
The subject of assay [7] is NCI-H522 lung.
In assay [8] the test system is A549/ATCC NSCLC.
The subject of assay [9] is 786-0 renal.
Assay [10] deals with COLO 205 colon.

For `CCNCCCn1c2c(c3cc(OC)c(OC)cc3c1=O)C(=O)c1cc3c(nc1-2)OCO3`, the growth in [1] is -27.2% (active); in assay [2], -79.7% (active); in [3] it was 35.2%; in [4], 11.7%; in assay [5], -24.7% (active); in assay [6], 44.4%. Further, the growth in assay [7] is 35.8%; in assay [8] it was 21.1%; in assay [9] it was -71.7% (active); in [10] it was 25.7%.
As for `O=C(NO)c1ccc(CNc2nc(-c3ccccc3)c3ccccc3n2)cc1`, the growth in [1] is -49% (active); in assay [2] it was 6.26% (active); in assay [3], 11%; in [4], 0.931% (active); in [5], 4.48% (active); in [6], -35.6% (active). Moreover, the growth is -30.9% (active) in [7], 12.3% in assay [8], 10.9% in assay [9] and -80.4% (active) in [10].
In the case of `CCOc1ccc2ncc(C#Cc3cncc(C(=O)Nc4ccc(CN5CCN(C)CC5)c(C(F)(F)F)c4)c3)n2n1`, the growth is -70% (active) in assay [1]; -59.1% (active) in [2]; -76% (active) in [3]; -46.8% (active) in [4]; -52.9% (active) in [5]; -46.6% (active) in assay [6]. The growth was -41.3% (active) in assay [7], -33.9% (active) in [8], -43.8% (active) in assay [9] and -45.8% (active) in assay [10].
In the case of `CCN1CCN(c2ccc(NC(=O)Nc3ccc(-c4cc(C(=O)NC(C)C)c5ncccc5n4)cc3)cc2C(F)(F)F)CC1`, the growth is -86.3% (active) in assay [1]; -81.2% (active) in [2]; -66% (active) in [3]; -87.8% (active) in assay [4]; -40.5% (active) in [5]; -77.2% (active) in assay [6]. Moreover, the growth in assay [7] is -86.3% (active); in assay [8] it was -87.6% (active); in assay [9] it was -93.6% (active); in assay [10], -78.2% (active).
For `Cn1cc(-c2cc(N)n3nc(-c4c[nH]c5ccc(Br)cc45)cc3n2)c2cc(Br)cnc21`, the growth in assay [1] is -81.5% (active); in [2] it was -55.3% (active); in assay [3] it was 11.7%; in assay [4], -69.2% (active); in assay [5], 2.27% (active); in assay [6] it was -63.2% (active). Moreover, the growth in assay [7] was -72% (active); in [8], -45.8% (active); in assay [9] it was -75% (active); in [10], -90.9% (active).
With `Cc1ccc(-c2nc(Nc3ccc(S(N)(=O)=O)cc3)c3ccccc3n2)cc1`, the growth is 71.2% in assay [1]; 73.5% in assay [2]; 53.2% in [3]; 66.7% in assay [4]; 22.4% in assay [5]; 36.4% in [6]. The growth in [7] is 77.3%; in assay [8] it was 51.7%; in [9] it was 14.2%; in assay [10], 82.9%.
In the case of `COc1ccc(NC(=O)Nc2ccc(OCC(=O)N=Nc3c(O)[nH]c4ccc([N+](=O)[O-])cc34)cc2)cc1`, the growth in [1] is 59.5%; in assay [2], 62.7%; in [3] it was 91.2%; in [4], 40.7%; in assay [5], 74%; in assay [6], 53.5%. Also, the growth in [7] is 0.434% (active); in assay [8], 99%; in [9], 73.1%; in assay [10], 112%.
As for `O=C(c1ccc(O)cc1)C1[C@H](c2ccc(Br)cc2)[C@@H](c2ccccc2)NC12C(=O)Nc1ccc(Br)cc12` (stereo not given in full), the growth in assay [1] is -54.4% (active); in assay [2] it was -34.5% (active); in [3], 10.4%; in [4], -36.2% (active); in assay [5], 6.63% (active); in assay [6], -21.3% (active). Besides, the growth is -41.6% (active) in assay [7], 13.4% in assay [8], -5.43% (active) in assay [9] and -85.2% (active) in assay [10].
Consider `COc1ccc2nc(Cl)c(-c3cc(-c4ccccc4)nc(=S)[nH]3)cc2c1`, for which the growth in [1] was 72.6%; in assay [2] it was 80.2%; in assay [3], 89.4%; in assay [4], 75.7%; in [5], 90.4%; in assay [6] it was 54.1%. The growth was 37% in assay [7], 93.6% in assay [8], 78% in assay [9] and 72.6% in assay [10].
For `O/N=C(\CSc1nnc(-c2c[nH]c3ccccc23)n1-c1ccccc1)c1ccc(Cl)cc1`, the growth in [1] was 47.3%; in assay [2], 14.3%; in [3], -49.3% (active); in [4], -64.1% (active); in assay [5] it was 10.5%; in [6], -8.42% (active). For the same compound, the growth in [7] was 12.4%; in assay [8] it was 21.5%; in assay [9], 34.1%; in assay [10] it was 10.2%.
As for `COc1cccc(/C=N/NC(=O)c2ccc3nc(-c4ccc(Cl)cc4)[nH]c3c2)c1O`, the growth was -95.2% (active) in assay [1]; -85.8% (active) in assay [2]; -81.6% (active) in assay [3]; -91.9% (active) in assay [4]; -84.4% (active) in assay [5]; -85.2% (active) in assay [6]. Also, the growth in assay [7] was -83% (active); in assay [8], -76.8% (active); in assay [9], -90.3% (active); in [10], -88.8% (active).
In the case of `O=C(Cn1cc(CSc2nnc3oc4ccccc4n23)nn1)Nc1cccc(Cl)c1`, the growth in [1] was 60.2%; in [2] it was 65%; in assay [3] it was 84.1%; in assay [4] it was 72.9%; in [5] it was 91.1%; in assay [6], 52.1%. Moreover, the growth in assay [7] was 47.6%; in assay [8], 62.9%; in assay [9], 93.3%; in assay [10] it was 97.8%.
Take `O=C(Nc1cccc(C(F)(F)F)c1)c1cncc(C#Cc2cnc3cccnn23)c1`: the growth in [1] is 12.7%; in [2] it was 27.1%; in assay [3], 71.6%; in assay [4], 33.7%; in assay [5] it was 70.7%; in assay [6], 7.14% (active). In addition, the growth in assay [7] was 54.9%; in assay [8], 63%; in [9] it was 40.1%; in assay [10], 82.3%.
As to `CCCn1c(=O)c2[nH]c(-c3ccc(OCc4nc5ccc(C(F)(F)F)cc5[nH]4)cc3)nc2n(CCC)c1=O`, the growth in assay [1] is 11.1%; in assay [2] it was 37.8%; in [3], 69.2%; in [4], 87%; in [5], 41.4%; in assay [6] it was 67.7%. For the same compound, the growth in [7] is 23.6%; in assay [8], 46.7%; in assay [9] it was 42.8%; in assay [10] it was 59.3%.
Turning to `CC[C@@]1(O)C(=O)OCc2c1cc1n(c2=O)Cc2c-1nc1cc(F)c(C)c3c1c2[C@@H](N)CC3`, the growth was -57.4% (active) in assay [1]; -54.1% (active) in [2]; 0.642% (active) in assay [3]; -31.7% (active) in assay [4]; -4.63% (active) in assay [5]; 15.1% in assay [6]. For the same compound, the growth in assay [7] was -53.9% (active); in assay [8], -57.9% (active); in [9], 5.22% (active); in [10], -81.6% (active).
For `N#Cc1c(NC(=O)c2cccc(C(F)(F)F)c2)sc2c1CCC(O)=C2`, the growth in assay [1] is 22.3%; in assay [2] it was 54.7%; in assay [3] it was 49.2%; in [4] it was 55%; in assay [5] it was 30.3%; in [6], 11.2%. The growth is 11.2% in [7], 35.7% in assay [8], 62.1% in assay [9] and 90.2% in [10].
For the compound `Cc1cc(C)nc(SCC(=O)Nc2ccc(S(N)(=O)=O)cc2)n1`, the growth was 100% in assay [1]; 98.5% in assay [2]; 102% in assay [3]; 108% in assay [4]; 134% in assay [5]; 101% in assay [6]. The growth in [7] was 95.9%; in [8], 103%; in assay [9] it was 105%; in assay [10], 124%.
For the compound `N#Cc1c(Cl)nc(SCc2ccc(F)cc2)nc1-c1ccc(F)cc1`, the growth in assay [1] is 95.7%; in assay [2] it was 71.3%; in assay [3], 92.2%; in [4] it was 101%; in assay [5], 103%; in assay [6], 74.8%. Besides, the growth was 74.6% in [7], 91.6% in assay [8], 95.4% in assay [9] and 120% in [10].
Consider `O=c1oc2ccc(-c3ccc(F)cc3F)cc2c(=O)n1-c1ccc(F)cc1`, for which the growth in assay [1] was -27.8% (active); in assay [2], -6.57% (active); in assay [3], 1.43% (active); in assay [4] it was -20.9% (active); in assay [5], 2.62% (active); in assay [6], -23.8% (active). The growth in assay [7] is -7.06% (active); in assay [8], 17.8%; in assay [9], 8.17% (active); in assay [10], 83.2%.
Consider `C=C1CC[C@H](C(=C)C)[C@H]2C=C(C)C(=O)C3=C(C(=O)[C@@](C)(O)C3)[C@H]12`, for which the growth is -63.9% (active) in [1]; -57.8% (active) in assay [2]; -96.9% (active) in [3]; -72.7% (active) in assay [4]; -45.6% (active) in assay [5]; -90.8% (active) in assay [6]. Also, the growth in assay [7] is -88.6% (active); in [8] it was -50.4% (active); in assay [9], 2.21% (active); in [10] it was -88.7% (active).
For the compound `COc1ccc(CCN2C(=O)/C(=C/c3csc(C#N)n3)SC2=S)cc1OC`, the growth in assay [1] was 38.5%; in assay [2], 100%; in assay [3] it was 101%; in assay [4], 111%; in assay [5] it was 98.4%; in assay [6] it was -5.19% (active). The growth in assay [7] was -66.7% (active); in assay [8] it was 95%; in [9], 21.1%; in assay [10], -27.5% (active).
`O=C(CSc1nnc(-c2c[nH]c3ccccc23)n1-c1ccccc1)Nc1ccc(C(=O)/C=C/c2cccc([N+](=O)[O-])c2)cc1`: the growth in assay [1] was 86.2%; in assay [2], 72.7%; in [3] it was 100%; in [4], 98.2%; in assay [5], 99.2%; in assay [6], 104%. For the same compound, the growth in assay [7] is 82.1%; in [8], 97.2%; in assay [9], 101%; in [10], 119%.
With `CN(C)c1ccc(/C=C/c2nc3ccccc3c(=O)n2CC(=O)Nc2ccccc2)cc1`, the growth in [1] is 58.8%; in [2], -6.92% (active); in assay [3], 48.6%; in assay [4] it was 37.3%; in assay [5], 16.8%; in [6], 15.3%. For the same compound, the growth in [7] is 48.7%; in [8] it was 33.6%; in [9] it was 20.1%; in [10], 69.6%.
With `CONC[C@]1(C)C=C2C(=O)[C@](C)(O)C3(CC3)C(C)=C2[C@H]1O`, the growth in [1] is -82.6% (active); in [2], -26.7% (active); in [3] it was -9.89% (active); in assay [4], -21.7% (active); in [5] it was -24.4% (active); in assay [6], -16.6% (active). In addition, the growth in assay [7] was -71.1% (active); in assay [8], 5.7% (active); in assay [9] it was 5.71% (active); in assay [10] it was -79.1% (active).
